This is an account of results in PubChem BioAssay (NCI).

Some test systems named below: T-47D breast; BT-549 breast; MDA-MB-435 melanoma; SW-620 colon; MCF7 breast; HCT-116 colon; HCC-2998 colon; KM12 colon.
Holding throughout (test): NCI-60 one-dose screen, 48 h (100 = growth as untreated, 0 = no growth, -100 = all killed)
Holding throughout (settings): 10 µM unless noted

This is part of a sample that, as a whole, favours compounds with a hit. Of some 83,000 tested, about 20% had one in any assay.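 A percent growth of 40 corresponds to 60% growth inhibition; 0 means no net growth; -100 means all cells died. Active threshold: below 10.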 Unmarked numbers belong to inactive results. The source made the active and inactive calls.

For the molecule `CCOC(=O)c1ccc(N/C=C/C(=O)c2ccccc2)cc1`, the growth in the assay on T-47D breast was 84.6%; in the assay on BT-549 breast, 114%; with MDA-MB-435 melanoma, 92.7%; with SW-620 colon, 100%; in the assay on MCF7 breast, 88.2%; in the assay with HCT-116 colon, 96.5%. The results for the growth with HCC-2998 colon and in the assay with KM12 colon were 109% and 98.5%, respectively.
Consider `O=C(CCCCCCN1CC(=O)N2[C@@H](c3cccc(Cl)c3)c3[nH]c4ccccc4c3C[C@H]2C1=O)NO`, for which the growth in the assay on T-47D breast was 19.6%; in the assay on BT-549 breast it was 82.7%; with MDA-MB-435 melanoma, 31.2%; in the assay with SW-620 colon, 26.3%; in the assay with MCF7 breast it was 38%; with HCT-116 colon, 14.8%. In addition, the growth was 72.1% with HCC-2998 colon and 54.9% in the assay with KM12 colon.
On to `COc1cc2oc(-c3cccc(NC(=O)c4cc(NC(=O)[C@H](C)N)ccc4Cl)c3)cc(=O)c2c(OC)c1OC`, for which the growth with T-47D breast is 67.9%; with BT-549 breast, 108%; in the assay with MDA-MB-435 melanoma it was 105%; with SW-620 colon it was 104%; in the assay with MCF7 breast, 91.4%; with HCT-116 colon it was 94.9%. The growth is 100% in the assay with HCC-2998 colon and 96.3% with KM12 colon.
Turning to `COc1ccc(CCN2C(=O)CSC2=S)cc1OC`, the growth in the assay with T-47D breast was 52.7%; in the assay with BT-549 breast it was 110%; in the assay with MDA-MB-435 melanoma, 93.6%; in the assay on SW-620 colon it was 57.9%; in the assay on MCF7 breast, 29.3%; in the assay with HCT-116 colon, 99.6%. In addition, the results for the growth in the assay on HCC-2998 colon and in the assay on KM12 colon were 111% and 16.6%, respectively.
`Cc1cn(-c2cc(NC(=O)c3cncc(C#Cc4cnc5ccc(O[C@@H]6CCOC6)nn45)c3)cc(C(F)(F)F)c2)cn1`: the growth in the assay with T-47D breast is -28.6% (active); in the assay with BT-549 breast, -96% (active); with MDA-MB-435 melanoma it was -83.1% (active); with SW-620 colon it was 6.01% (active); in the assay with MCF7 breast, -52% (active); in the assay with HCT-116 colon it was -95.7% (active). Besides, the growth was -13.7% (active) in the assay on HCC-2998 colon and -21.5% (active) in the assay on KM12 colon.
`O=C(NNc1nc2cc(F)c(F)cc2n2cccc12)c1ncccn1`: the growth in the assay with T-47D breast was 14.8%; with BT-549 breast, 36.8%; in the assay with MDA-MB-435 melanoma, 26.1%; in the assay on SW-620 colon, 26.4%; in the assay on MCF7 breast, 16.9%; in the assay with HCT-116 colon, 31.2%. Also, the results for the growth in the assay on HCC-2998 colon and in the assay on KM12 colon were 62.4% and 25.6%, respectively.
`COc1ccc2c(c1)c(-c1nn3c(=O)cc(-c4ccccc4)nc3s1)cn2C`: the growth was 16% in the assay on T-47D breast; 49.8% in the assay on BT-549 breast; -23.8% (active) in the assay with MDA-MB-435 melanoma; 28.1% in the assay on SW-620 colon; 18.9% in the assay with MCF7 breast; 22.7% with HCT-116 colon. In addition, the growth in the assay on HCC-2998 colon was 75.2%; in the assay on KM12 colon it was 44.7%.
Turning to `Nc1nc(-c2cccc([N+](=O)[O-])c2)c(N=Nc2ccccc2Cl)s1`, the growth with T-47D breast is 57.9%; with BT-549 breast, 71.6%; in the assay with MDA-MB-435 melanoma, 89.5%; in the assay with SW-620 colon, 54.7%; in the assay on MCF7 breast, 66.6%; with HCT-116 colon, 32.6%. For the same molecule, the growth is 107% in the assay on HCC-2998 colon and 67.4% with KM12 colon.
For `Oc1ccc(CSc2nnc(-c3cnccn3)o2)c2cccnc12`, the growth was 18.5% in the assay on T-47D breast; 31.7% in the assay with BT-549 breast; 13.1% with MDA-MB-435 melanoma; 12.9% in the assay on SW-620 colon; 5.44% (active) in the assay with MCF7 breast; 14.5% in the assay on HCT-116 colon. In addition, the growth in the assay with HCC-2998 colon was 13.2%; in the assay with KM12 colon, 12.5%.
`COc1cnc2c(c1)C(=O)c1c-2n(CCCn2ccnc2)c(=O)c2cc(OC)c(OC)cc12`: the growth is -61.3% (active) in the assay on T-47D breast; -0.217% (active) with BT-549 breast; 20.5% in the assay with MDA-MB-435 melanoma; -77.7% (active) with SW-620 colon; -61.8% (active) in the assay on MCF7 breast; -90.2% (active) in the assay with HCT-116 colon. Further, the growth in the assay on HCC-2998 colon was 24.6%; with KM12 colon, 27.1%.
As for `COC(=O)c1nc(-c2ccc(C)cc2)oc1S(=O)(=O)N1CCN(c2oc(-c3ccccc3)nc2C#N)CC1`, the growth in the assay with T-47D breast was 111%; with BT-549 breast it was 99.7%; in the assay on MDA-MB-435 melanoma it was 102%; with SW-620 colon, 99.5%; with MCF7 breast, 80.6%; in the assay on HCT-116 colon, 92.8%. Further, the growth is 113% in the assay on HCC-2998 colon and 101% in the assay with KM12 colon.
As for `O=[N+]([O-])c1ccc(-c2nnc(SCc3ccc(O)c4ncccc34)o2)cc1`, the growth is 9.66% (active) in the assay with T-47D breast; 27.4% in the assay on BT-549 breast; 19% with MDA-MB-435 melanoma; 20.5% in the assay on SW-620 colon; 6.95% (active) in the assay with MCF7 breast; 12.7% in the assay on HCT-116 colon. The growth in the assay with HCC-2998 colon was 28%; in the assay on KM12 colon, 13.8%.
As for `COCCOc1ccc(-c2csc(NC(C)=O)n2)cc1NS(=O)(=O)c1cccc2c(N(C)C)cccc12`, the growth was 67.7% in the assay on T-47D breast; 105% in the assay with BT-549 breast; 105% in the assay with MDA-MB-435 melanoma; 111% with SW-620 colon; 85% with MCF7 breast; 88.2% in the assay on HCT-116 colon. Moreover, the figures for the growth with HCC-2998 colon and in the assay with KM12 colon were 113% and 97.1%, respectively.
Take `C[C@H]1[C@H](C)CC[C@]2(COC(=O)c3cccnc3)CC[C@]3(C)C(=CC[C@@H]4[C@@]5(C)CCCNC(C)(C)[C@@H]5CC[C@]43C)[C@H]12`: the growth was 61% with T-47D breast; 76.5% with BT-549 breast; 68.5% in the assay on MDA-MB-435 melanoma; 39.1% in the assay on SW-620 colon; 67.3% in the assay with MCF7 breast; 33.5% in the assay with HCT-116 colon. Besides, the growth in the assay with HCC-2998 colon was 49.6%; with KM12 colon it was 68.9%.
With `Cc1cc(-c2ccc3nc(N)sc3c2)nc2ccc3[nH]ncc3c12`, the growth is 58.5% in the assay with T-47D breast; 33% in the assay on BT-549 breast; -44.2% (active) in the assay on MDA-MB-435 melanoma; 15.7% with SW-620 colon; 21% in the assay with MCF7 breast; 21.8% with HCT-116 colon. The growth in the assay on HCC-2998 colon is 66.3%; in the assay with KM12 colon, 34.6%.
